These results are taken from PubChem BioAssay (NCI).

Several values for one entry are separate records, joined by “and”; a condition that tells them apart may be missing. Equal values may be shown once. This is part of a sample that, as a whole, favours compounds with a hit. Of some 83,000 tested, about 20% had one in any assay.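 48-hour exposure, single concentration, 96-well plates; percent growth endpoint where 0 means no net growth. Active: below 10.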 A number with no mark means an inactive call. Activity calls are given as the source filed them.

This assay relates to MDA-MB-468 breast. As to the kind of experiment: NCI-60 one-dose screen, 48 h (100 = growth as untreated, 0 = no growth, -100 = all killed). The conditions noted are these: 10 µM unless noted.
On to `COc1ccc(NC(=O)c2sc3nc(-c4cnccn4)cc(-c4cccs4)c3c2N)cc1`, for which the growth was 89%.
`CCCCNCCCN(CCCC)CCCNCCCC`: the growth is 94.2%.
Turning to `Cc1ccc2c(c1)/C(=N\N=C/c1cn(C(C)C)c3ccccc13)C(=O)N2`, the growth was 7.43% (active).
Under `COc1ccc(/C=N/NC(N)=S)c(OC)n1` stands 86.4%; under `N#Cc1nn(-c2cc(=O)[nH]c3ccc(Cl)cc23)c(N)c1C#N`, 110%.
Under `COc1cc(C2C3=C(COC3=O)N(CCO)c3cc4c(cc32)CCC4)cc(OC)c1OC` (stereo not given) stands 0.574% (active); under `COc1ccc(-c2c(N)n[nH]c2-c2cc(OC)c(OC)c(OC)c2)cc1`, -0.0987% (active).
Under `COc1cc(NC(C)CCCNC(=O)CCC(=O)NCCCNCCCCCCCCCCNCCCNC(=O)CCC(=O)NCCCC(C)Nc2cc(OC)cc3cccnc23)c2ncccc2c1` (stereo not given) stands -0.701% [8 µM] (active); under `O=C(NCc1ccc(F)cc1)C1CN(c2ccc(Cl)cc2)N(c2ccc(Cl)cc2)C1=O` (stereo not given), 43.1%; under `Cc1cn(C(=O)/C(Cl)=C(/Cl)C(=O)O)c2ccccc12`, 108%.
As to `Nc1nc(Nc2cccc(F)c2)nc2ccccc12`, the growth is 8.81% (active).
In the case of `C=CC(=O)OC1CCC(C(C)(C)CC)CC1` (stereo not given) it was 108%; in that of `CCOC(=O)C1=C(c2ccccc2)N=C2SC=C(c3ccc(Cl)cc3)N2C1c1ccc(Br)cc1` (stereo not given), 54.3%.
Under `COc1cc(N2CCC(N(C)C)CC2)ccc1Nc1ncc(Cl)c(Nc2ccccc2P(C)(C)=O)n1` stands -38.3% (active).
In the case of `CC[C@@H]1OC(=O)[C@H](C)[C@@H](O[C@H]2C[C@@](C)(OC)[C@@H](O)[C@H](C)O2)[C@H](C)[C@@H](O[C@@H]2O[C@H](C)C[C@H](N(C)C)[C@H]2O)[C@](C)(O)C[C@@H](C)[C@@H]2N[C@@H](COCCOC)O[C@H]([C@H]2C)[C@]1(C)O` it was 109%.
With `O=C(c1ccccc1)c1c(/C=C/c2ccccc2)c2ccccc2[nH]c1=O`, the growth is 94.5%.
For the compound `COC(=O)c1c2c(c(C)[n+]([O-])c1C)C(=O)C=C(NCc1cccc(Cl)c1)C2=O`, the growth was -66.3% (active).
As for `O=[N+]([O-])c1ccccc1/C=N\Nc1ccccc1`, the growth was 66.3% and 89.3%.
Under `N#CCCCCCCCCCCC#N` stands 112%; under `COC(=O)[C@@H]1[C@H](O)[C@H](C)[C@H](O)[C@H](C)/C=C\C=C(C)C(=O)Nc2c(C)c(OC(C)=O)c3c(c2O)C(=O)C(C)=C2OCOC(=C23)C(C)=C[C@@](C)(O)[C@H](O)[C@@H](C)[C@H]1OC(C)=O`, 110%.
Under `COc1ccc(C(=O)C(=O)c2ccccc2)cc1` stands 101%; under `CC(C)(C)c1cc(-c2nc3ccc(N4CCN(CCO)CC4)cc3[nH]2)cc(C(C)(C)C)c1O`, 52.7%; under `CCOC(=O)c1sc(N)c(C(=O)OCC)c1C`, 59.4%.
As for `O=C(NCCc1ccc(O)c(O)c1)C12CC3CC(CC(C3)C1)C2`, the growth is 87.4%.
For `CCCC#CCN(CC)CC`, the growth is 99.1%.
Under `O=C1CCC/C=C\C[C@H]2C=CC(=O)/C2=C/C[C@H](C/C=C\CC(F)(F)F)O1` stands -46.5% (active).
In the case of `CCCNCC(=O)Nc1ccc(C(=O)OC(C)(C)CC)cc1` it was 102%; in that of `COc1ccc(C2=NN3C(C2)c2cc(Br)ccc2OC3c2ccncc2)cc1` (stereo not given), 103%.
As for `CN1CCN(c2ccc(C(=O)Nc3cccc(-c4cn(-c5ccc(S(N)(=O)=O)cc5)nn4)c3)cc2C(F)(F)F)CC1`, the growth was 68.9%.
In the case of `COc1ccc(N=Nc2cc(OC)c(OC)c(OC)c2)cc1` it was 80.9%; in that of `CCCCn1c(=O)[nH]c(N)c([C@@H]2c3c([nH]c(=O)n(CCCC)c3=O)Oc3ccc4ccccc4c32)c1=O`, 113%.
In the case of `Brc1ccccc1Nc1ccc2nnc(-c3ccncc3)n2n1` it was 85.3%.
Consider `CC(=O)c1c(C)nc(-c2cc(C)cc(Cl)c2)nc1-c1cccc(Oc2ccccc2)c1`, for which the growth is 60.8%.
Under `CC[C@@H](C(=O)[C@@H](C)[C@@H](O)[C@H](C)[C@@H]1O[C@@H]([C@@H](CC)C(=O)ONC(=O)c2ccccc2O)CC[C@@H]1C)C1O[C@]2(C=CC(=O)[C@]3(CC[C@@](C)([C@H]4CC[C@](O)(CC)[C@H](C)O4)O3)O2)[C@H](C)C[C@@H]1C` (stereo not given in full) stands 16.4%; under `COc1cc(/C=C/c2nc(Nc3ccc(S(=O)(=O)Nc4cc(C)on4)cc3)c3ccccc3n2)ccc1O`, -7.09% (active).
Regarding `CCOC(=O)C1=C(C)NC(C)=C(C(=O)OC(C)C)C1c1cccc(C#N)c1` (stereo not given), the growth is 79.4%.
On to `CCOC(=O)C1C(=O)OC2CCCCC21` (stereo not given), for which the growth is 110%.
Under `CC(C)CCN(CCC(C)C)CC(=O)Nc1ccc(S(=O)(=O)c2ccc(NC(=O)CN(CCC(C)C)CCC(C)C)cc2)cc1` stands 46.5%.
In the case of `N=C1N=C(N)CS1` it was 103%; in that of `CCOc1ccc2cc(-c3nn(CC4CCN(C)CC4)c4ncnc(N)c34)ccc2c1`, 85.6% and 42%.
